The values that follow come from PubChem BioAssay AID624300 (Southern Research Specialized Biocontainment Screening …, 2012).

The whole screen tested about 2,400 compounds, of which about 360 (15%) were called active.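 The calls were made as follows: active = viability falls under 70% at one or more tested concentrations, taken as toxicity; inactive = viability stays over 70% at every dose.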 A selection follows. Entries with a potency or affinity are not part of this list.

This assay is described as follows: HeLa cell cytotoxicity, dose response, cytotoxicity control for MgcRacGAP inhibitor project (AID 624300).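 Also: 100% = median of untreated control wells on the same plate.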 The settings on record: CellTiter-Glo luminescence, 24 h; series mostly up to 100 µM; viability: at the top concentration. In general terms: Cellular ATP, detected with luciferase, serves as a proxy for viable cell number.
Broadly, the viability is a read-out of living cells in per cent, often relative to untreated cells. On to `COc1ccc(NC2CCCN(C(=O)c3ccccc3-c3ncc[nH]3)C2)cc1` (stereo not drawn), for which the “viability” value was 99.3% (inactive). The value for `CCN1CCN(CCOc2cccc(Cl)c2Cl)CC1` was 98.5% (inactive). The value for `COc1ccc(NC(=O)c2cc3ccc(O)cc3o/c2=N\O)cc1` was 101% (inactive); that for `Cc1sc2ncnc(Nc3ccc(O)cc3)c2c1C` was 103% (inactive); that for `CCN(CC)S(=O)(=O)c1cccc(C(=O)N/N=C/c2ccc(OC)c(O)c2)c1` was 106% (inactive). Turning to `Cc1c(O)ccc2c3c(c(=O)oc12)CCCC3`, the “viability” value was 98% (inactive).

For `Cc1ccc2c(c1)C(C)CC(C)(C)N2C(=O)CN1CCN(C)CC1` (stereo not drawn), the “viability” value is 98.5% (inactive).

On to `O=c1c(-c2ccccc2Cl)c[nH]n1-c1ccccc1`, for which the “viability” value is 89.8% (inactive). Regarding `O=c1c(-c2cccc(Cl)c2)c[nH]n1-c1ccccc1`, the “viability” value is 84.1% (inactive).

Regarding `Cc1ccc(OC(=O)CCC(=O)Nc2ccc(C)c(C)c2)cc1`, the “viability” value is 104% (inactive). On to `COc1cc(/C=C/C(=O)OCC(=O)NC(=O)NC(C)C)ccc1O`, for which the “viability” value is 94.6% (inactive). For `COc1ccc(N2CCN(C(=O)CCCn3nnnc3CN3CCOCC3)C(C)C2)cc1` (stereo not drawn), the “viability” value was 98.7% (inactive). The figure for `O=C1/C(=C\c2ccc(O)cc2)SC(=S)N1/N=C/c1ccc(O)cc1` is 88.5% (inactive); for `Cc1cc(O)ccc1N=Cc1c(C(F)(F)F)[nH][nH]c1=O` it is 96.6% (inactive). On to `Nc1ccc2c(c1)OCCOCCOCCOCCOCCO2`, for which the “viability” value was 97.6% (inactive). The value for `Oc1ccccc1CNc1ccc2c(c1)OCCO2` was 99.8% (inactive); that for `Nc1ccc2nc(CCCCc3nc4ccccc4[nH]3)[nH]c2c1` was 96.5% (inactive).

`CCOC(=O)c1cc(NCc2cccs2)ccc1N1CCOCC1`: the “viability” value is 95.5% (inactive).

For `CN1CCN(/N=C/c2nc(-c3ccccc3)n3ccccc23)CC1`, the “viability” value is 103% (inactive). The value for `CN(C)c1ccc(Nc2ccc([N+](=O)[O-])cn2)cc1` was 109% (inactive); that for `c1cc(CNc2ccc3c(c2)OCCO3)ccn1` was 105% (inactive); that for `CN1CCCN(Cc2ccccc2C(F)(F)F)CC1` was 96.8% (inactive). For the compound `Cc1ccc(CN2CCN(Cc3ccco3)CC2)cc1`, the “viability” value is 92.4% (inactive). The figure for `Cc1ccc(NC(=O)CN(C)C2CCCCC2)cc1Cl` is 122% (inactive). Turning to `CN1C(=O)NC(c2ccc(O)cc2)C2=C1CN(c1ccc(O)cc1)C2=O` (stereo not drawn), the “viability” value is 111% (inactive). For the compound `COc1ccc(/C=N/NC(=O)c2cccc(S(=O)(=O)N3CCCC3)c2)cc1O`, the “viability” value was 98.2% (inactive). For the compound `CN(C)c1cc(NC(=O)CN2CCCC2)c2ccccc2n1`, the “viability” value is 91.6% (inactive).

`CCOc1ccc(CNC2CCCc3ccccc32)cc1` (stereo not drawn): the “viability” value is 87% (inactive). Take `Nc1ccn([C@@H]2O[C@H](CNCC3=CCOc4ccc(O)cc43)[C@@H](O)[C@H]2O)c(=O)n1`: the “viability” value is 103% (inactive). Regarding `O=C(c1ccccc1)c1ccc(C(=O)N2CCN(c3ccc(O)cc3)CC2)cc1`, the “viability” value is 91.1% (inactive). Regarding `O=C(c1cc(C2CC2)nn1-c1ccccc1)N1CCN(c2ccc(O)cc2)CC1`, the “viability” value was 106% (inactive). The value for `O=C(CN1CCCCCC1)Nc1nc2ccccc2s1` was 92.9% (inactive); that for `Cc1ccc(NC(=O)CN2CCC(Cc3ccccc3)CC2)cc1S(=O)(=O)N(C)C` was 82.5% (inactive).
